PubChem BioAssay (EPA / NIEHS)
Inconclusive results are not listed. More than one record can exist for a structure, and the calls need not agree. Calls of active or inactive are those of the source. Rule for the calls: active = hit-call score of the fitted dose curve at least 0.9, where 1 is the maximum; inconclusive = response in the unintended direction; inactive = score below 0.9.

How the values were obtained:
[1] = TOX21_p53_BLA_p2_viability: Viability Assessment in the Tox21 HCT-116 p53 Agonism Beta-lactamase Assay, Phase 2 (AID 2283591);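 note: actives lower the ATP signal meaning cytotoxicity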
How it was run: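 HCT-116 p53-bla cells (4000/well) rested 5 h at 37C, then received compounds in DMSO (217-fold dilution) for 16 h at 37C, 5% CO2. After the CCF4 read, CellTiter-Glo was added; ATP luminescence was read after 30 min at room temperature.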

[2] = target: Cellular tumor antigen p53 (Homo sapiens) (UniProt P04637); assay: TOX21_p53_BLA_p2_ratio: Tox21 HCT-116 p53 Agonism Beta-lactamase Assay, Ratio, Phase 2 (AID 2283592)
How it was run: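 Readout: blue/green (460/530 nm) FRET emission ratio after 2 h CCF4-AM loading at room temperature, excitation 405 nm. HCT116 p53 bla cells, 16 h compound exposure at 37C, 5% CO2; agonist direction fitted against DMSO baseline.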

[3] = TOX21_p53_BLA_p3_viability: Viability Assessment in the Tox21 HCT-116 p53 Agonism Beta-lactamase Assay, Phase 3 (AID 2283593);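 note: cells exposed to compound for 16 h before reading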
How it was run: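 HCT-116 cells (4000/well) rested 5 h at 37C, then got DMSO compounds by pin tool (217-fold dilution) for 16 h at 37C, 5% CO2. After the bla read, CellTiter-Glo was added and luminescence read at 30 min, room temperature.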

[4] = target: Cellular tumor antigen p53 (Homo sapiens) (UniProt P04637); assay: TOX21_p53_BLA_p3_ratio: Tox21 HCT-116 p53 Agonism Beta-lactamase Assay, Ratio, Phase 3 (AID 2283596)
How it was run: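 Cells were seeded at 4000/well, rested 5 h at 37C, then dosed with DMSO compound solutions (217-fold dilution) for 16 h. CCF4-AM substrate was loaded for 2 h at room temperature, and the 460/530 nm emission ratio was fitted for gain of signal versus DMSO.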

[5] = target: Cellular tumor antigen p53 (Homo sapiens) (UniProt P04637); assay: TOX21_p53_BLA_p5_ratio: Tox21 HCT-116 p53 Agonism Beta-lactamase Assay, Ratio, Phase 5 (AID 2283599)
How it was run: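 HCT-116 cells carrying a p53-inducible beta-lactamase reporter were seeded at 4000 cells/well and dosed after 5 h with compound in DMSO (217-fold dilution). After 16 h at 37C, CCF4-AM substrate was added for 2 h, and the 460/530 nm emission ratio was scored as gain-of-signal versus DMSO.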

[6] = target: Cellular tumor antigen p53 (Homo sapiens) (UniProt P04637); assay: TOX21_p53_BLA_p4_ratio: Tox21 HCT-116 p53 Agonism Beta-lactamase Assay, Ratio, Phase 4 (AID 2283601)
How it was run: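 HCT116 cells carrying an inducible beta-lactamase reporter were plated at 4000 cells/well, rested 5 h, then exposed to compounds in DMSO (217-fold dilution) for 16 h at 37C. CCF4-AM substrate was loaded 2 h at room temperature; 460/530 nm emission ratio scored gain-of-signal versus DMSO.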

[7] = TOX21_p53_BLA_p4_viability: Viability Assessment in the Tox21 HCT-116 p53 Agonism Beta-lactamase Assay, Phase 4 (AID 2283597);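 note: hits lower the luminescence signal meaning cytotoxicity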
How it was run: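 ATP content by CellTiter-Glo luminescence, 30 min RT, read after the beta-lactamase ratio step. Cells: HCT116, 4000/well, compound added after 5 h, exposure 16 h at 37C. Signal loss = reduced viability.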

[8] = TOX21_p53_BLA_p5_viability: Viability Assessment in the Tox21 HCT-116 p53 Agonism Beta-lactamase Assay, Phase 5 (AID 2283600)
How it was run: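 ATP luminescence (CellTiter-Glo, 30 min, RT) served as the viability read-out, with loss of signal indicating cytotoxicity. Compounds in DMSO were pinned at a 217-fold dilution onto 4000 cells/well and incubated 16 h, 37C.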

Measured: AC50

Sequence of Cellular tumor antigen p53 (Homo sapiens) (P04637 whole entry, looked up): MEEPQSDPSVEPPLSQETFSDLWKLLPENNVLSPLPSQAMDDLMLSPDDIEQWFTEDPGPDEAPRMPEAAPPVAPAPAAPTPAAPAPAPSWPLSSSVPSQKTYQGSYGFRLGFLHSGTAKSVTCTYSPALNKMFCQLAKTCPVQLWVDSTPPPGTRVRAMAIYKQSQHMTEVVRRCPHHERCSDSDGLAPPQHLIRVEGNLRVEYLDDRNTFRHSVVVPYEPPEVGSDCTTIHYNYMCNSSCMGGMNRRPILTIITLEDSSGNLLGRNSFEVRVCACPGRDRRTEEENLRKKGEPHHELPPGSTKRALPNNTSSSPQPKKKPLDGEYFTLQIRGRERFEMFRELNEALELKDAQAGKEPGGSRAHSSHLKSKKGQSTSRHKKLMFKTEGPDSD

CC(C)COC(=O)c1ccccc1
not listed: [7] | [8]
inactive: all other assays above

CC(C)OB(OC(C)C)OC(C)C
inactive: [1] | [2] | [4] | [7]

COc1ccccc1NC(=O)CC(C)=O
not listed: [8]
inactive: all other assays above

[Na+]
inactive: all assays above

CCC(C)COC(=O)CC(C)C (centres undefined)
active: [7] 46.1 µM
not listed: [4]
inactive: all other assays above

CCC(C)(C)C1CCC(=O)CC1
not listed: [7]
inactive: all other assays above

CCCc1ccc(O)cc1
not listed: [4] | [8]
inactive: all other assays above

COC(=O)c1cccc(C(=O)OC)c1
inactive: all assays above

CC1=CCC(=C(C)C)CC1
inactive: [1] | [3] | [4] | [5] | [6]

CN(C)CCCNCCCN(C)C
not listed: [4] | [8]
inactive: all other assays above

CC(C)=CC(=O)O
inactive: [1] | [3] | [5]

CCCCCCCCOS(=O)(=O)O
inactive: [1] | [2] | [3] | [8] | [6]

O=S(=O)(O)c1cc(O)c(O)c(S(=O)(=O)O)c1
inactive: [1] | [2] | [3] | [7] | [8]

CC(C)(C)c1cccc(O)c1
inactive: [1] | [2] | [5] | [6]

CC1=CC(C)C(C=O)C(C)C1 (centres undefined) (tested in a mixture with another compound)
inactive: [1] | [2] | [4] | [8] | [6]

O=S(=O)(O)c1cc(S(=O)(=O)O)c2c(N=Nc3ccccc3)c(O)ccc2c1
not listed: [5] | [8]
inactive: all other assays above

CC(=O)OC(C)(C)C
inactive: [1] | [2] | [3] | [6]

O=C(C=Cc1ccccc1)OCCCc1ccccc1
not listed: [2]
inactive: all other assays above

NCCCOCCOCCOCCCN
not listed: [4]
inactive: all other assays above

CCO[Si](CC)(OCC)OCC
not listed: [5]
inactive: all other assays above

CC1=CCC(C(C)(C)O)CC1 (centres undefined)
inactive: all assays above

CC(C)(CO)CO
inactive: all assays above

NC(N)=NC(N)=NCCc1ccccc1
inactive: [2] | [3] | [7] | [5] | [6]
active: [2] 20.4 µM

CCNC(=S)NCC
not listed: [3]
inactive: all other assays above

C=C(C)C(=O)OCCC[Si](OC)(OC)OC
inactive: all assays above

CCCCOC(=O)C(C)OC(=O)CCC (centres undefined)
inactive: [1] | [2] | [4] | [8] | [6]

C=C1CC/C=C(\C)CC[C@@H]2[C@@H]1CC2(C)C
not listed: [4] | [8]
inactive: all other assays above

O=C(O)c1ccco1
inactive: [1] | [2] | [3] | [4] | [5]

C=C/C(C)=C/C/C=C(\C)CCC=C(C)C
inactive: [1] | [3] | [4] | [8]
